Experimental data taken from PubChem BioAssay AID1159580 (chemical genetic matrix, 2015).
About 2,000 (36%) of roughly 5,500 compounds were called active. About 18% were inconclusive and are not listed. Rule as the data show it: active = normalized growth mostly below about 0.91 (no sharp cut-off); inconclusive = no clear call, values can overlap the other calls; inactive = mostly above about 0.92. Some of the results follow.

Experiment: chemical genetic growth profiling, strain panel (AID 1159580);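 also: tested at 20 µM; growth read once vehicle control cultures reached saturation at 30 °C; 1 = growth at the plate median or of vehicle wells; lower values mean less growth of the strain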
Conditions: S. cerevisiae deletion strains, growth OD

Measured: normalized growth

CC(C)(Oc1ccc(Cl)cc1)C(=O)O
inactive: locus YAL013W, strain DEP1, active compounds read low 1 | locus YAL021C, strain ccr4, active compounds read low 1.02 | locus YAL026C, strain drs2, active compounds read low 1.03 | locus YAL030W, strain snc1, active compounds read low 0.996 | locus YBL061C, strain skt5, active compounds read low 1.04 | locus YBR009C, strain hhf1, active compounds read low 0.988 | locus YBR021W, strain FUR4, active compounds read low 1.12 | locus YBR023C, strain chs3, active compounds read low 1.03 | locus YBR171W, strain sec66, active compounds read low 1.02 | locus YBR229C, strain ROT2, active compounds read low 0.998 | locus YBR231C, strain swc5, active compounds read low 0.997 | locus YBR279W, strain paf1, active compounds read low 1.02 | locus YCL011C, strain gbp2, active compounds read low 1 | locus YCL016C, strain dcc1, active compounds read low 1.03 | locus YCL029C, strain bik1, active compounds read low 0.956 | locus YCL069W, strain vba3, active compounds read low 1.01 | locus YCR088W, strain abp1, active compounds read low 1.01 | locus YDL005C, strain med2, active compounds read low 1.02 | locus YDL035C, strain GPR1, active compounds read low 0.997 | locus YDL040C, strain nat1, active compounds read low 0.996 | locus YDL074C, strain BRE1, active compounds read low 0.949 | locus YDL101C, strain DUN1, active compounds read low 0.986 | locus YDL134C, strain PPH21, active compounds read low 1 | locus YDL185W, strain tfp1, active compounds read low 0.938 | locus YDL192W, strain arf1, active compounds read low 0.981 | locus YDR001C, strain nth1, active compounds read low 1 | locus YDR069C, strain doa4, active compounds read low 1.01 | locus YDR101C, strain arx1, active compounds read low 0.979 | locus YDR137W, strain rgp1, active compounds read low 1.01 | locus YDR150W, strain NUM1, active compounds read low 0.995 | locus YDR159W, strain sac3, active compounds read low 0.949 | locus YDR162C, strain NBP2, active compounds read low 0.987 | locus YDR195W, strain ref2 0.979 | locus YDR297W, strain sur2, active compounds read low 0.99 | locus YDR318W, strain mcm21, active compounds read low 0.98 | locus YDR334W, strain swr1, active compounds read low 1 | locus YDR335W, strain msn5, active compounds read low 1.01 | locus YDR388W, active compounds read low 0.979 | locus YDR392W, strain spt3, active compounds read low 0.974 | locus YDR502C, strain sam2, active compounds read low 0.993 | locus YEL003W, strain gim4, active compounds read low 0.984 | locus YEL037C, strain rad23, active compounds read low 1.01 | locus YEL061C, strain CIN8 (second series), active compounds read low 1 | locus YEL061C, strain CIN8, active compounds read low 1 | locus YER015W, strain faa2, active compounds read low 1.01 | locus YER016W, strain bim1, active compounds read low 1.03 | locus YER110C, active compounds read low 0.983 | locus YER111C, strain swi4, active compounds read low 1.01 | locus YER155C, strain BEM2 (second series), active compounds read low 1.01 | locus YER155C, strain BEM2, active compounds read low 0.983 | locus YER167W, strain BCK2, active compounds read low 0.999 | locus YFR010W, strain ubp6, active compounds read low 0.976 | locus YGL078C, strain dbp3, active compounds read low 0.998 | locus YGL086W, strain mad1, active compounds read low 0.997 | locus YGL167C, strain pmr1, active compounds read low 1.01 | locus YGL173C, strain kem1, active compounds read low 0.982 | locus YGL227W, strain vid30, active compounds read low 0.993 | locus YGL240W, strain doc1, active compounds read low 1 | locus YGL248W, strain PDE1, active compounds read low 1 | locus YGL253W, strain hxk2, active compounds read low 1.01 | locus YGR078C, strain PAC10, active compounds read low 0.954 | locus YGR135W, strain pre9, active compounds read low 1.01 | locus YGR229C, strain SMI1, active compounds read low 1 | locus YGR252W, strain gcn5, active compounds read low 1.23 | locus YHR013C, strain ard1, active compounds read low 1.02 | locus YHR027C, strain rpn1, active compounds read low 1 | locus YHR030C, strain SLT2, active compounds read low 1 | locus YHR079C, strain IRE1 (second series), active compounds read low 0.964 | locus YHR094C, strain hxt1, active compounds read low 0.963 | locus YHR129C, strain ARP1, active compounds read low 0.988 | locus YHR142W, strain chs7, active compounds read low 1.04 | locus YHR200W, strain rpn10, active compounds read low 0.977 | locus YIL066C, strain RNR3, active compounds read low 0.99 | locus YIL073C, strain SPO22, active compounds read low 0.948 | locus YIL125W, strain kgd1, active compounds read low 0.98 | locus YIR030C, strain dcg1, active compounds read low 0.988 | locus YJL092W, strain hpr5, active compounds read low 1.02 | locus YJL095W, strain BCK1 (second series), active compounds read low 1.02 | locus YJL095W, strain BCK1, active compounds read low 0.976 | locus YJL115W, strain asf1, active compounds read low 1.01 | locus YJL129C, strain trk1, active compounds read low 1.03 | locus YJL134W, strain LCB3, active compounds read low 0.999 | locus YJL154C, strain vps35, active compounds read low 1.01 | locus YJL164C, strain tpk1, active compounds read low 0.993 | locus YJL166W, strain qcr8, active compounds read low 0.997 | locus YJL168C, strain set2, active compounds read low 0.976 | locus YJL187C, strain SWE1 (second series), active compounds read low 0.973 | locus YJR043C, strain POL32, active compounds read low 0.985
